Shown are actives, neighbours in structure and some others; about 5.1% of the full set was active somewhere.
PNC assembly inh = High Content Assay for Compounds that inhibit the Assembly of the Perinucleolar Compartment. PC3M PTB-GFP, PNC prevalence imaging, 16 h; active compounds read low. activity change (PNC), negative = inhibition, % at 10 µM. actives 3.1% (n = 140,000);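 active = readout at or below -70, meaning at least 70% loss of cells showing the perinucleolar compartment, a nuclear body marking cancer cells; inconclusive = readout between -30 and a set limit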
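Read-out is percentage of cells bearing a perinucleolar compartment, from automated 20x imaging of fixed, Hoechst-stained PC3M PTB-GFP cells. Cells were seeded 4 h, then exposed 16 h to compound (23 nl of library stock) in duplicate plates.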
Tau fibril ThT = qHTS for Inhibitors of Tau Fibril Formation, Thioflavin T Binding. Microtubule-associated protein tau (Homo sapiens), P10636. actives 2.1% (n = 270,000). recombinant tau K18 P301L, heparin-induced fibrillization, ThT fluorescence. AID 1460, 2008. Potency, µM (doses to about 57.4 µM), usual class: inhibitors; also: nearly all actives have a fitted effect of over 55% in size
Target sequence (P10636 561-689 P618L limits assumed): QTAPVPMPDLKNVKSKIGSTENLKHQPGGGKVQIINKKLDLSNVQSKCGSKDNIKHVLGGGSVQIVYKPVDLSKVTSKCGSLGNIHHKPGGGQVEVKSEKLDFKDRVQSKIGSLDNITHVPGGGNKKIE
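Using a mix of unlabeled (15 uM) and Alexa 594-labeled (0.24 uM) tau K18 P301L, heparin-triggered fibrillization over 6 hr at 37 C was scored by ThT fluorescence.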
JMJD2E inh = qHTS Assay for Inhibitors of Human Jumonji Domain Containing 2E (JMJD2E) | actives 1.6% (n = 230,000) | Lysine-specific demethylase 4E (Homo sapiens), B2RXH2 | AID 2147, 2009 | Potency, µM (series often up to 57.1 µM), actives largely listed as inhibitors | JMJD2E catalytic domain, FDH-coupled NADH fluorescence (FDH is formaldehyde dehydrogenase); also: nearly all actives have a fitted effect of over 50% in size
Target sequence (B2RXH2 1-337 limits assumed): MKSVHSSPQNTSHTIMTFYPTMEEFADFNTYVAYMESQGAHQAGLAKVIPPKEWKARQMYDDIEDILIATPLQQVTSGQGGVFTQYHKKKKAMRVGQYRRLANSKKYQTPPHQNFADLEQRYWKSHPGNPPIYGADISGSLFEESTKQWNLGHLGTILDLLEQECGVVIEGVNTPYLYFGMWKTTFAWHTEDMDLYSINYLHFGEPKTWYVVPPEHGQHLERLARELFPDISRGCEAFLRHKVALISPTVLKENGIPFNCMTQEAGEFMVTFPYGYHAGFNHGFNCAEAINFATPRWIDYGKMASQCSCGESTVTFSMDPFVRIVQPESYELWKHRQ
Tau fluor cs = Counterscreen qHTS for Inhibitors of Tau Fibril Formation, Fluorescence Polarization | Potency, µM (doses to about 57.7 µM) | tau K18 P301L Alexa594 fluorescence, heparin fibrillization | actives 0.93% (n = 280,000) | AID 1463, 2008; also: nearly all actives have a fitted effect of over 55% in size
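Human K18 P301L tau (15 uM unlabeled plus 0.24 uM Alexa 594-labeled, final) in 100 mM sodium acetate pH 7 was mixed with compound and 20 uM heparin and incubated 6 hr at 37 C.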
NPSR antag = qHTS Assay for Antagonists of the Neuropeptide S Receptor: cAMP Signal Transduction; CHO-NPSR cells, cAMP TR-FRET, antagonist mode; Q6W5P4; actives 1% (n = 220,000); Potency, µM (highest dose often 38.3 µM), usual class: inhibitors; also: nearly all actives have a fitted effect of over 50% in size
Tau FP inhib = qHTS for Inhibitors of Tau Fibril Formation, Fluorescence Polarization | Microtubule-associated protein tau (Homo sapiens), P10636 | actives 0.39% (n = 280,000) | Potency, µM (highest dose often 57.7 µM), usual class: inhibitors | AID 1468, 2008 | K18 P301L tau heparin fibrillization, Alexa594 FP, 6 h; also: nearly all actives have a fitted effect of over 55% in size
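K18 P301L tau (15 uM unlabeled/0.24 uM Alexa 594-labeled, final) + compound + heparin 20 uM final; 100 mM NaOAc pH 7; 6 hr 37 C; ThT 30 uM final added, 1 hr RT; FP ex 555/em 632 nm.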
Tau fibril TEM = Transmission Electron Microscopy Assay for Inhibitors of Tau Fibrillization; shares compounds with Tau fibril ThT; recombinant tau K18 P301L fibrillization, TEM grading; active compounds read high; fibril grade (0 = clumped fibrils, 4 = only tiny pieces) (concentration not given with the values); actives 70% (n = 45); AID 1719, 2009;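 active = compounds whose electron micrographs showed tau fibrils broken into shorter filaments or fragments, graded high on fibril breakup; inconclusive = micrographs gave an unclear fibril picture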
tau sediment = Sedimentation Assay for Inhibitors of Tau Fibrillization. inhibition, % at 100 µM. recombinant tau K18 P301L (four-repeat tau fragment), sedimentation SDS-PAGE densitometry. actives 50% (n = 110). shares compounds with Tau fibril ThT. AID 1720, 2009; in the data active = inhibition above about 40%; inconclusive = no clear call, values can overlap the other calls; inactive = below about 18%
Each line names hits and unclear results; the compound was inactive in the other large screens (follow-up assays come after a bar, where shown); [ ] = remark or other dose. Unless noted, calls follow the shape of the dose curve; as a rule, active = well fitted curve in the direction sought with a large enough effect; inconclusive = small, poorly fitted or top-dose-only effect, or another doubt; inactive = no such curve, though single readings can be large; an effect the other way counts as inactive or inconclusive.

O=[N+]([O-])c1ccc(NCCCO)c(S(=O)(=O)N2CCOCC2)c1	none (no result: PNC assembly inh)
COc1ccc2[nH]c(=O)c(C(=O)O)cc2c1	JMJD2E inh inconclusive (no result: PNC assembly inh)
O=C(CCc1nc2cccnc2n1-c1ccccc1)Nc1ccc(Cl)c(Cl)c1	Tau fluor cs inconclusive (no result: PNC assembly inh, JMJD2E inh, NPSR antag)
CCOC(=O)c1nn(-c2ccccc2)c(=O)c2c(NC(=O)c3ccccc3)scc12	none (no result: PNC assembly inh, Tau fibril ThT, JMJD2E inh, Tau fluor cs, NPSR antag, Tau FP inhib) | tau sediment inactive
O=S(=O)(c1ccc2nc(-c3ccco3)c(-c3ccco3)nc2c1)N1CCOCC1	PNC assembly inh inconclusive, Tau fibril ThT 4µM, JMJD2E inh inconclusive, Tau fluor cs 4µM[quencher], NPSR antag inconclusive, Tau FP inhib 8.9µM | Tau fibril TEM 2 | tau sediment 58
C=CCn1c(SCC(=O)NCc2ccccc2)nnc1-c1ccccc1O	none
Cc1ccc(NC(=O)C(=O)NCC(c2cccnc2)N2CCc3ccccc3C2)cc1 (stereo unspecified)	Tau fibril ThT inconclusive (no result: PNC assembly inh, JMJD2E inh, NPSR antag)
CCOC(=O)c1nn(-c2cccc(C(F)(F)F)c2)c(=O)c2c(N)scc12	none (no result: PNC assembly inh, Tau fibril ThT, JMJD2E inh, Tau fluor cs, NPSR antag, Tau FP inhib) | tau sediment 41
CCN(c1ccccc1)S(=O)(=O)c1nnc(NC(=O)C(C)(C)C)s1	Tau fibril ThT inconclusive, Tau FP inhib inconclusive (no result: PNC assembly inh, JMJD2E inh, NPSR antag) | tau sediment inactive
Cc1nnc2n(-c3ccccc3)c(=O)c3c4c(sc3n12)CCCC4	none
CCOC(=O)c1nn(-c2ccc(C)c(C)c2)c(=O)c2c(N)scc12	PNC assembly inh inconclusive | tau sediment inconclusive
COc1ccccc1S(=O)(=O)Cc1ccc(C(=O)N2CCN(c3cc(Cl)ccc3C)CC2)o1	none (no result: PNC assembly inh, JMJD2E inh, NPSR antag)
CCCn1c(-c2ccc(OC)cc2)nc2ccccc21	JMJD2E inh inconclusive, NPSR antag inconclusive
CCOC(=O)c1nn(-c2ccccc2)c(=O)c2c(N)sc(C)c12	none (no result: PNC assembly inh, Tau fibril ThT, JMJD2E inh, Tau fluor cs, NPSR antag, Tau FP inhib) | tau sediment inactive
COC(=O)CN(c1c(C)cccc1C)S(C)(=O)=O	PNC assembly inh -86
CCCn1c(=O)c(/C(N)=N/O)nn(-c2cccc(C(F)(F)F)c2)c1=O	none (no result: PNC assembly inh)
CCOC(=O)Nc1ccc2c(CN3C(=O)NC(CC)(CC)C3=O)cc(=O)oc2c1	none
O=C(Nc1nc2ccc(S(=O)(=O)N3CCCC3)cc2s1)c1ccc(F)cc1	none (no result: PNC assembly inh, JMJD2E inh, NPSR antag) | tau sediment inactive
COc1ccc2c(c1)c(CC(=O)Nc1ccc(C(C)=O)cc1)c(C)n2C(=O)c1ccc(Cl)cc1	Tau fibril ThT inconclusive, Tau fluor cs inconclusive, Tau FP inhib inconclusive | tau sediment inactive
COc1ccc2nc(C)cc(SCC(=O)N/N=C/c3ccc(O)cc3O)c2c1	Tau fibril ThT inconclusive, Tau fluor cs inconclusive
CCOC(=O)c1nn(-c2ccc(Cl)c(Cl)c2)c(=O)c2c(N)scc12	none (no result: PNC assembly inh, Tau fibril ThT, JMJD2E inh, Tau fluor cs, NPSR antag, Tau FP inhib) | tau sediment inactive
Nc1ccc(-c2ccc3ccccc3n2)cc1	Tau fibril ThT inconclusive, JMJD2E inh inconclusive, Tau fluor cs inconclusive (no result: PNC assembly inh) | tau sediment inactive
CCCS/C(N)=N/N=C/c1ccccc1O	PNC assembly inh inconclusive
Cc1ccc(NCc2cc3cc4c(cc3n(CC(=O)Nc3ccc(C)cc3)c2=O)OCCO4)cc1	Tau fluor cs inconclusive (no result: PNC assembly inh, JMJD2E inh, NPSR antag) | tau sediment inactive

Source: PubChem BioAssay (National Center for Advancing Translational Sciences (NCATS))
